Calls of active or inactive are those of the source. Rule for the calls: active = hit-call score of the fitted dose curve at least 0.9, where 1 is the maximum; inactive = score below 0.9.

Read-out in test [1]: Transforming growth factor beta 1 (TGFb1), TGFB1 (gene 7040)
The test is described as follows: BSK_KF3CT_TGFb1: BioMAP Diversity Plus: KF3CT Assay for Transforming growth factor beta 1 (TGFb1) Biomarker Activity (AID 2283072). Particulars: primary human keratinocytes with fibroblasts; actives raise or lower the signal. The method, boiled down:
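Primary human skin cells (keratinocytes, foreskin fibroblasts) were co-cultured, exposed to test chemical and sampled at 24 h. TGF-b1 levels were measured by ELISA and fitted bidirectionally relative to DMSO.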

Read-out in test [2]: C-C motif chemokine 2 (Homo sapiens) (UniProt P13500)
The test is described as follows: BSK_KF3CT_MCP1: BioMAP Diversity Plus: KF3CT Assay for Monocyte Chemoattractant Protein 1 (MCP1/CCL2) Biomarker Activity (AID 2283073). Particulars: primary human keratinocytes with fibroblasts; actives raise or lower the signal. The procedure, abridged:
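Human keratinocyte plus foreskin fibroblast primary co-culture exposed to chemical for 24 h. MCP-1 levels measured by ELISA. Bidirectional curve fitting relative to DMSO negative control as baseline.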

Read-out in test [3]: Matrix Metallopeptidase 9 (MMP9), MMP9 (gene 4318)
The test is described as follows: BSK_KF3CT_MMP9: BioMAP Diversity Plus: KF3CT Assay for Matrix Metallopeptidase 9 (MMP9) Biomarker Activity (AID 2283074).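 For AC50: MMP9 protein level quantified by ELISA in the co-culture.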 Particulars: primary human keratinocytes with fibroblasts; actives raise or lower the signal. The procedure, abridged:
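Keratinocyte plus foreskin fibroblast human primary skin co-culture was dosed with chemical and MMP-9 was quantified by ELISA 24 h later. Bidirectional curve fitting used DMSO as negative control and activity baseline.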

Read-out in test [4]: urokinase plasminogen activator (uPA), PLAU (gene 5328)
The test is described as follows: BSK_KF3CT_uPA: BioMAP Diversity Plus: KF3CT Assay for urokinase plasminogen activator (uPA) Biomarker Activity (AID 2283075). Particulars: primary human keratinocytes with fibroblasts; actives raise or lower the signal. The procedure, abridged: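 Human keratinocyte plus foreskin fibroblast primary co-culture exposed to chemical for 24 h. uPA levels were quantified by ELISA, and activity was fitted bidirectionally against a DMSO negative-control baseline.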

Read-out in test [5]: CD40, CD40 (gene 958)
The test is described as follows: BSK_LPS_CD40: BioMAP Diversity Plus: LPS Assay for CD40 Biomarker Activity (AID 2283076). Particulars: primary human HUVEC with PBMC; actives raise or lower the signal. The method, boiled down: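 Primary human umbilical vein endothelial cells co-cultured with peripheral blood mononuclear cells, LPS-stimulated, were dosed with chemical and read 24 h later. CD40 levels were measured by ELISA and fitted bidirectionally against DMSO as negative control and baseline.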

Read-out in test [6]: E-selectin (Homo sapiens) (UniProt P16581)
The test is described as follows: BSK_LPS_Eselectin: BioMAP Diversity Plus: LPS Assay for Eselectin Biomarker Activity (AID 2283077). Particulars: primary human HUVEC with PBMC; actives raise or lower the signal. The procedure, abridged:
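Human umbilical vein endothelial cells co-cultured with peripheral blood mononuclear cells under LPS stimulation; E-selectin measured by ELISA 24 h after chemical dosing. Activity fitted bidirectionally against DMSO as negative control and baseline.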

Read-out in test [7]: Interleukin-8 (IL8), CXCL8 (gene 3576)
The test is described as follows: BSK_LPS_IL8: BioMAP Diversity Plus: LPS Assay for Interleukin-8 (IL8) Biomarker Activity (AID 2283078). Particulars: primary human HUVEC with PBMC; actives raise or lower the signal. The method, boiled down:
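Human umbilical vein endothelial cells co-cultured with PBMC were stimulated with LPS; IL-8 levels were measured by ELISA 24 h after chemical dosing. Activity was fitted bidirectionally against DMSO as negative control and baseline.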

Test [8] can be described thus: BSK_LPS_SRB: Viability Assessment in the BioMAP Diversity Plus: LPS Assay (AID 2283079).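 Note: total protein by sulforhodamine B absorbance as a cytotoxicity measure; measured one day after compound addition; fitted in both directions against DMSO so loss or gain of signal counts.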 Particulars: primary human HUVEC with PBMC. The method, boiled down:
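Human umbilical vein endothelial cells co-cultured with PBMC (LPS system) were dosed for 24 h. Total protein was stained with 0.1% sulforhodamine B after 10% TCA fixation, read at 560 nm, and fitted bidirectionally against DMSO baseline.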

Read-out in test [9]: Interleukin-1 alpha (IL1a), IL1A (gene 3552)
The test is described as follows: BSK_LPS_IL1a: BioMAP Diversity Plus: LPS Assay for Interleukin-1 alpha (IL1a) Biomarker Activity (AID 2283080). Particulars: primary human HUVEC with PBMC; actives raise or lower the signal. The procedure, abridged:
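Human umbilical vein endothelial cells co-cultured with peripheral blood mononuclear cells were LPS-stimulated and exposed to test chemicals for 24 h. IL-1 alpha was quantified by ELISA, with bidirectional curve fitting against DMSO as the negative control and baseline.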

Read-out in test [10]: Monocyte Chemoattractant Protein-1 (MCP1), CCL2 (gene 6347)
The test is described as follows: BSK_LPS_MCP1: BioMAP Diversity Plus: LPS Assay for Monocyte Chemoattractant Protein-1 (MCP1) Biomarker Activity (AID 2283081).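 For AC50: co-culture stimulated with LPS; secreted MCP-1 protein quantified by ELISA in culture supernatant.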 Particulars: primary human HUVEC with PBMC; actives raise or lower the signal. The procedure, abridged:
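HUVEC plus PBMC co-culture (human primary cells, LPS system) exposed to test chemical for 24 h; MCP-1 measured by ELISA. Bidirectional curve fitting against DMSO baseline; parallel SRB total-protein staining flags overt cytotoxicity.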

Test [11] is described as follows: BSK_LPS_PGE2: BioMAP Diversity Plus: LPS Assay for Prostaglandin E2 (PGE2) Biomarker Activity (AID 2283082).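 For AC50: secreted prostaglandin E2 measured by ELISA in LPS-stimulated co-culture.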 Particulars: primary human HUVEC with PBMC; actives raise or lower the signal. The method, boiled down:
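LPS-activated HUVEC/PBMC co-culture; cmpd dosed, 24 h; PGE2 by ELISA; bidirectional fit vs DMSO; SRB (0.1%, TCA-fixed, 560 nm) in parallel plates for overt cytotox.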

Read-out in test [12]: Macrophage colony-stimulating factor (MCSF), CSF1 (gene 1435)
The test is described as follows: BSK_LPS_MCSF: BioMAP Diversity Plus: LPS Assay for Macrophage colony-stimulating factor (MCSF) Biomarker Activity (AID 2283083). Particulars: primary human HUVEC with PBMC; actives raise or lower the signal. The procedure, abridged: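 Human umbilical vein endothelial cells co-cultured with peripheral blood mononuclear cells were exposed to compound for 24 h. M-CSF levels were measured by ELISA, and bidirectional curve fitting used DMSO as the negative control and baseline.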

Read-out in test [13]: Tissue Factor, F3 (gene 2152)
The test is described as follows: BSK_LPS_TissueFactor: BioMAP Diversity Plus: LPS Assay for Tissue Factor Biomarker Activity (AID 2283084). Particulars: primary human HUVEC with PBMC; actives raise or lower the signal. The method, boiled down: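 Human umbilical vein endothelial cells co-cultured with peripheral blood mononuclear cells were dosed and stimulated with LPS. Cell-surface CD142 was quantified by ELISA at 24 h. Activity was fitted bidirectionally against DMSO baseline.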

Read-out in test [14]: Tumor necrosis factor (Homo sapiens) (UniProt P01375)
The test is described as follows: BSK_LPS_TNFa: BioMAP Diversity Plus: LPS Assay for Tumour Necrosis Factor alpha (TNFa) Biomarker Activity (AID 2283085). Particulars: primary human HUVEC with PBMC; actives raise or lower the signal. The procedure, abridged:
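Read-out is ELISA of TNFa in primary human endothelial cell–PBMC co-cultures at 24 h after compound. Activity in either direction was fitted against DMSO.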

Read-out in test [15]: Vascular cell adhesion molecule 1 (VCAM1), VCAM1 (gene 7412)
The test is described as follows: BSK_LPS_VCAM1: BioMAP Diversity Plus: LPS Assay for Vascular cell adhesion molecule 1 (VCAM1) Biomarker Activity (AID 2283086). Particulars: primary human HUVEC with PBMC; actives raise or lower the signal. The method, boiled down: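 HUVEC + PBMC co-culture, LPS system; compound 24 h; VCAM-1 by ELISA; bidirectional fit vs DMSO control; parallel SRB (0.1%, TCA-fixed, 560 nm) for cytotoxicity.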

Read-out in a further test: CD38, CD38 (gene 952)
The test is described as follows: BSK_SAg_CD38: BioMAP Diversity Plus: SAg Assay for CD38 Biomarker Activity (AID 2283087). Particulars: primary human HUVEC with PBMC; actives raise or lower the signal. The procedure, abridged: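 Human HUVEC plus PBMC co-culture stimulated with superantigen; CD38 measured by ELISA 24 h after chemical dosing. Fluorescence read-out, bidirectional fit against DMSO; cytotoxicity tracked in parallel by SRB and Alamar Blue.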

Read-out in test [16]: CD40, CD40 (gene 958)
The test is described as follows: BSK_SAg_CD40: BioMAP Diversity Plus: SAg Assay for CD40 Biomarker Activity (AID 2283088). Particulars: primary human HUVEC with PBMC; actives raise or lower the signal. The procedure, abridged: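 Human umbilical vein endothelial cells co-cultured with PBMC; CD40 levels measured by ELISA with fluorescence read-out 24 h after chemical dosing. Gain or loss of signal fitted bidirectionally against DMSO baseline.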

Read-out in a further test: CD69, CD69 (gene 969)
The test is described as follows: BSK_SAg_CD69: BioMAP Diversity Plus: SAg Assay for CD69 Biomarker Activity (AID 2283089).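 For AC50: cell surface CD69 protein quantified by ELISA with fluorescence detection.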 Particulars: primary human HUVEC with PBMC; actives raise or lower the signal. The method, boiled down: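 Endothelial/PBMC co-culture; chemical added; 24 h incubation; CD69 ELISA with fluorescence detection; bidirectional fit vs DMSO.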

Read-out in test [17]: Monocyte Chemoattractant Protein-1 (MCP1), CCL2 (gene 6347)
The test is described as follows: BSK_SAg_MCP1: BioMAP Diversity Plus: SAg Assay for Monocyte Chemoattractant Protein-1 (MCP1) Biomarker Activity (AID 2283090). Particulars: primary human HUVEC with PBMC; actives raise or lower the signal. The method, boiled down: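 MCP-1 levels in the endothelial–PBMC SAg co-culture were quantified by ELISA at 24 h post-dosing; both increases and decreases versus DMSO scored. Cytotoxicity monitored by SRB total protein in parallel cultures.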

Read-out in test [18]: E-selectin (Homo sapiens) (UniProt P16581)
The test is described as follows: BSK_SAg_Eselectin: BioMAP Diversity Plus: SAg Assay for Eselectin Biomarker Activity (AID 2283091). Particulars: primary human HUVEC with PBMC; actives raise or lower the signal. The procedure, abridged: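 HUVEC co-cultured with PBMC, compound dosed then read at 24 h; E-selectin measured by ELISA. Activity fitted bidirectionally against DMSO as negative control and baseline.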

Sequence of Tumor necrosis factor (Homo sapiens) (P01375 whole entry, looked up): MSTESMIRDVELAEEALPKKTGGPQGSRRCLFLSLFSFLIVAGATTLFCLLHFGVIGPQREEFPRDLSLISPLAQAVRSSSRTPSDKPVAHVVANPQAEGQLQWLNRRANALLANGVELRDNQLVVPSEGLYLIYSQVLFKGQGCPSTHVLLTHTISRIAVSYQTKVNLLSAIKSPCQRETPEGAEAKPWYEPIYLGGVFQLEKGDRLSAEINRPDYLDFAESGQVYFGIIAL
Sequence of E-selectin (Homo sapiens) (P16581 whole entry, looked up): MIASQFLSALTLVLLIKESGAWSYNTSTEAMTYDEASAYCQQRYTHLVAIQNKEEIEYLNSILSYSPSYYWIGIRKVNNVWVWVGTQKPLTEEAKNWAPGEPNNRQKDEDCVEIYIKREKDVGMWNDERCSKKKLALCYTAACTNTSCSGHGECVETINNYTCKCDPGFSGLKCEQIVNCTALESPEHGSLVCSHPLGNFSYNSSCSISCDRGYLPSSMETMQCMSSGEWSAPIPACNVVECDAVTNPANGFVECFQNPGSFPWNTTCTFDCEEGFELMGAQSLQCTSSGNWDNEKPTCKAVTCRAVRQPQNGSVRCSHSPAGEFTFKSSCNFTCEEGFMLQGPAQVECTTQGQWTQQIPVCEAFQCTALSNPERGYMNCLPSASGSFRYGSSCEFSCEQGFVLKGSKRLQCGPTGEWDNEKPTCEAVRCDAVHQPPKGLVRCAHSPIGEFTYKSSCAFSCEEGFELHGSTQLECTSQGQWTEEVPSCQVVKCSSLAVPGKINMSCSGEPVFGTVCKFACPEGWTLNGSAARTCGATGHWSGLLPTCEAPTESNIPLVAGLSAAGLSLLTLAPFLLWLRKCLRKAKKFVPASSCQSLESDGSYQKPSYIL

Consider `Cc1ccc2oc(CN(Cc3ccccc3)C(=O)Nc3c(F)cc(F)cc3F)c(-c3ccc(Cl)cc3)c2c1`, for which the outcome is “inactive” in [1]; “inactive” in test [2]; “inactive” in test [3]; “inactive” in [4]; “inactive” in the test with CD40, CD40 (gene 958) [5]; “inactive” in [6]. For the same molecule, the outcome in test [7], in test [8], in test [9], in test [10], in test [11] and in test [12] was inactive. For the same molecule, the outcome in test [13] was “inactive”; in test [14] it was “inactive”; in test [15], “inactive”; with CD38, CD38 (gene 952) it was “inactive”; in the test with CD40, CD40 (gene 958) [16], “inactive”; with CD69, CD69 (gene 969), “inactive”. Further, the result in [17] and in test [18] was inactive.
On to `c1ccc2ccccc2c1`, for which the outcome in test [1], in [2], in [3], in test [4], in test [6] and in [7] was inactive. In addition, the outcome in test [8], in test [9], in test [10], in test [11], in [12] and in test [13] was inactive. The outcome is “inactive” in test [14]; “inactive” in [15]; “inactive” in the test with CD38, CD38 (gene 952); “inactive” with CD40, CD40 (gene 958) [16]; “inactive” in the test with CD69, CD69 (gene 969); “inactive” in [17]. In test [18], the outcome was inactive.
One may read the AC50 as the concentration at which the activity in the assay is half-maximal. Consider `O=c1[nH]sc2ccccc12`, for which the AC50 is 30.7 µM (active) in test [1]; 30.4 µM (active) in test [2]; 31.2 µM (active) in [3]; 33 µM (active) in test [4]; 25.9 µM (active) in test [6]; 22.1 µM (active) in test [7]. Further, the AC50 in [8] was 25.7 µM (active); in test [9] it was 8.77 µM (active); in test [10], 17.6 µM (active); in [11], 3.94 µM (active); in [12], 12 µM (active); in [13] it was 17.7 µM (active). Further, the concentration at half-maximal activity (AC50) is 9.18 µM (active) in test [14]; 9.14 µM (active) in [15]; 8.45 µM (active) with CD38, CD38 (gene 952); 7.92 µM (active) in the test with CD40, CD40 (gene 958) [16]; 13.1 µM (active) with CD69, CD69 (gene 969); 15.3 µM (active) in test [17]. Also, the AC50 in test [18] was 12.3 µM (active).

(Values after PubChem BioAssay (EPA / NIEHS).)
